# Experimental data reported in PubChem BioAssay (NCATS).
# Results filed as inconclusive are left out. Active and inactive are the calls of the source. Calls come from the whole dose curve.
# Key:
# [1] = qHTS drug screen for cell cycle checkpoint inhibitors in PARPi-resistant BRCA-mutant ovarian cancer cell lines. (AID 1963452); settings: PEO1/OlaR viability, CellTiter-Glo luminescence, 96 h, stronger effect = lower value
# How it was run: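 PEO1, PEO4 and PEO1/OlaR ovarian cancer cells, 600 per well, exposed 96 h at 37C to a dilution series. Viability read by CellTiter-Glo luminescence, normalized to DMSO and empty wells; activity summarized as Z-AUC.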
# [2] = qHTS for identification of novel therapeutic agents for treatment of microphthalmiaassociated transcription factor (MiT) renal cell carcinoma (RCC) (AID 1963991); settings: CellTiter-Glo, 48 h, stronger effect = lower value
# How it was run: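 Three TFE3-fusion RCC lines (UOK109, UOK124, UOK145), 500 cells/well in complete medium, were treated with MIPE 4.0 compounds for 48 hours at 37 C. Viability was by CellTiter-Glo luminescence, normalized to DMSO (100%) and empty wells (0%); curves fitted over 11 concentrations.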
# [3] = measured here: PEO1 parental Z-AUC
SMILES,Z-AUC [1],"Z-AUC [1, 3]",Z-AUC ([1]; measured here: PEO4 Z-AUC),"z-score ([2]; TFE3-RCC UOK109 viability, measured here: UOK109 Z-AUC)","z-score ([2]; TFE3-RCC viability, measured here: UOK124 Z-AUC)","z-score ([2]; TFE3-RCC viability, measured here: UOK145 Z-AUC)"
COc1cc2c(cc1OC)CN(CCc1ccc(NC(=O)c3cccc4c(=O)c5cccc(OC)c5[nH]c34)cc1)CC2,1.13 (inactive),0.952,0.963,–,–,–
Cc1cccc(-c2[nH]c(C(C)(C)C)nc2-c2ccc3nccnc3c2)n1,0.914 (inactive),0.697,0.424,–,–,–
C[C@H](NC(=O)Cc1cc(F)cc(F)c1)C(=O)N[C@@H]1C(=O)N(C)c2ccccc2-c2ccccc21,-0.379 (inactive),-0.57,-0.563,–,–,–
COc1cc2nccc(Oc3ccc(NC(=O)NC4CC4)c(Cl)c3)c2cc1C(N)=O,-1.2 (inactive),0.621,0.0753,–,–,–
COc1ccc(-c2c(-c3ccc(O)cc3O)n[nH]c2C)cc1,0.835 (inactive),0.673,1.1,–,–,–
Fc1ccc(Cl)cc1-c1nc(Nc2ccncc2)c2nccnc2n1,0.985 (inactive),1.18,1.09,–,–,–
OCCC#Cc1nc(-c2ccc(F)cc2)c(-c2ccncc2)n1CCCc1ccccc1,1.23 (inactive),0.482,0.663,–,–,–
CC(C)c1onc(-c2c(Cl)cccc2Cl)c1COc1ccc(/C=C/c2cccc(C(=O)O)c2)c(Cl)c1,0.394 (inactive),-0.0133,0.0704,–,–,–
O=C(Nc1ccc(F)c(C(F)(F)F)c1)Nc1nnc(-c2ccncc2)s1,-0.226 (inactive),-0.821,-0.018,–,–,–
CC[C@H](Nc1ncnc2nc[nH]c12)c1nc2cccc(F)c2c(=O)n1-c1ccccc1,0.714 (inactive),0.526,0.476,–,–,–
O=C1[C@H](Cc2ccc(O)cc2)N2C(=O)CCN(C(=O)NCc3ccccc3)[C@H]2CN1Cc1cccc2ccccc12,0.428 (inactive),0.318,0.0223,–,–,–
COc1cccc2cc(-c3nc(C4CCC(C(=O)O)CC4)n4ncnc(N)c34)[nH]c12 (configuration not stated),-0.482 (inactive),-0.688,-0.315,–,–,–
Cc1cc2c(F)c(Oc3ncnn4cc(OC[C@@H](C)O)c(C)c34)ccc2[nH]1,0.786 (inactive),0.535,0.987,–,–,–
CN[C@@H](C)C(=O)N[C@H]1CCCC[C@H]2CC[C@@H](C(=O)N[C@@H](c3ccccc3)c3cn(CCCCc4ccc(CCCCn5cc([C@@H](NC(=O)[C@@H]6CC[C@@H]7CCCC[C@H](NC(=O)[C@H](C)NC)C(=O)N76)c6ccccc6)nn5)cc4)nn3)N2C1=O,1.6 (inactive),0.404,0.201,–,–,–
CN(C)c1ccc(C2Nc3ccc4ccccc4c3C3=C2C(=O)CC(C)(C)C3)cc1Br (configuration not stated),-0.197 (inactive),-0.276,0.333,–,–,–
CC1(C)CNc2cc(NC(=O)c3cccnc3NCc3ccncc3)ccc21,1.35 (inactive),0.457,0.272,–,–,–
CS(=O)(=O)c1cccc(CNc2nc(Nc3ccc4c(c3)CCC(=O)N4)ncc2C(F)(F)F)c1,-0.784 (inactive),-1.23,-1.25,–,–,–
CCN(c1ccccc1)c1cc(NC)[n+](C)c(C)n1,1.35 (inactive),1.27,1.04,–,–,–
CNCc1ccc(-c2[nH]c3cc(F)cc4c3c2CCNC4=O)cc1,0.567 (inactive),0.569,0.848,–,–,–
CC(C)OC(=O)C1=CN(C(=O)c2ccc(F)c(F)c2)CC(C)(C)c2c1[nH]c1ccccc21,-0.655 (inactive),1.12,0.385,0.178,0.0335,-0.0962
CNC(=O)c1ccccc1Sc1ccc2c(/C=C/c3ccccn3)n[nH]c2c1,0.578 (inactive),0.269,0.241,–,–,–
Cn1cc(-c2ccc3nnc(C(F)(F)c4ccc5ncccc5c4)n3n2)cn1,-0.354 (inactive),0.00451,0.204,–,–,–
C[C@]1(c2nc3c(C(N)=O)cccc3[nH]2)CCCN1,0.745 (inactive),0.586,0.314,–,–,–
